Rows were chosen to be rich in hits. Some 1.9% of all compounds tested hit in one or more screens of this group.
ATG4B inh = ATG4B (human) cysteine protease inhibition. ATG4B cleavage of LC3-PLA2, NBD-HPC fluorescence, 1 h. 340,000 compounds, 0.51% hits. AID 504462. inhibition, % at 8.33 µM. Q9Y4P1; in the data active = inhibition above about 40%
Target sequence (Q9Y4P1 whole entry, looked up): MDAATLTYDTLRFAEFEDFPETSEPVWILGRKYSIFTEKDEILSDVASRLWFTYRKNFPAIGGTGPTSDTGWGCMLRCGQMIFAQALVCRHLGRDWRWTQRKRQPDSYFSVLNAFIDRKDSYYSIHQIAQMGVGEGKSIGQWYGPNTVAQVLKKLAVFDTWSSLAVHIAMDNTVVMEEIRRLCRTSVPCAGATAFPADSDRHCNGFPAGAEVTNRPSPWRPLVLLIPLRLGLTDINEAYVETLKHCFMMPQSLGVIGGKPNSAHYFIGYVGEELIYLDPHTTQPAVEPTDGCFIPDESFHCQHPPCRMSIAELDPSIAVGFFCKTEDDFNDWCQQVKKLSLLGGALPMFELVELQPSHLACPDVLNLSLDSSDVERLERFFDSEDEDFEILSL
PP1 inh = PP1-alpha (human) inhibition in PP5 counter-screen. P62136. purified PP1alpha, OMFP fluorescence. inhibition, % at 6.7 µM. 320,000 compounds, 0.9% hits. AID 2235;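 active = inhibition above the mean inhibition of all tested compounds plus 3 SD, computed separately for each screening campaign, cut at about 15% in these data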
Cardio protect = myocardial damage modulation in H9c2 cells; H9c2 cardiomyocytes, H2O2 injury protection, ATPLite, 2 h; protection from H2O2 cell death, % at 20 µM; 360,000 compounds, 0.63% hits; AID 588492;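 active = compounds giving at least 50% protection of heart cells from peroxide-induced death in the single-dose screen, raw or plate-pattern-corrected value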;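 also: 0% = DMSO wells with peroxide and 100% = DMSO wells without peroxide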
PP5 inh = PP5 (human) phosphatase inhibition. purified PP5c, OMFP substrate fluorescence. inhibition, % at 6.7 µM. 320,000 compounds, 0.18% hits;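 active = inhibition above the campaign's mean inhibition across all tested compounds plus 3 SD, cut at about 9.5% in these data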;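 also: 0% = DMSO only and 100% = 100 µM cantharidin control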
Numbers without * were called inactive; . = no result given.

SMILES	ATG4B inh	PP1 inh	Cardio protect	PP5 inh
CC(=O)Nc1ccc(NC(=O)C(C)Sc2nnc(C3CC3)n2-c2ccccc2)cc1 (centres undefined)	-41.6	-6.9	4.2	-1.9
O=c1[nH]c(SCc2ccccc2Cl)nc2c1CCCC2	17.7	-0.8	37.5	2.5
C#CCOCCOCCOCCNc1nc(N2CCOCC2)nc(N2CCN(C(=O)CCCCCCCCCCNC(=O)[C@H]([C@@H](C)CC)n3cc(CCCCN=C(N)N)nn3)CC2)n1	0.5	15.4*	2.5	-1.7
Cc1ccc(-n2nc(C(=O)O)nc2-c2ccccc2)cc1	3.4	12.0	5.0	-1.3
NC[C@H](Cc1ccccc1)NCCCCC1CCCCC1	3.6	1.5	2.1	1.4
CCCCN(C)C(=O)C1CCC(CNS(=O)(=O)c2ccc3c(c2)CC(C)N3C(=O)C2CC2)CC1 (centres undefined)	-1.3	-2.4	-6.1	3.0
Cc1cccnc1NC(=O)CNC(=O)c1ccccc1	-3.2	-3.1	0.6	2.6
COc1ccccc1C(=O)COC(=O)Cn1[nH]c(=O)c2ccccc2c1=O	14.3	-2.2	52.6*	-0.6
COc1ccc(CNC(=O)C(c2cccs2)N(Cc2ccco2)C(=O)Cc2cccs2)cc1 (centres undefined)	-10.6	3.5	63.1*	2.7
O=C(COc1ccc(Cl)cc1)NNC(=S)NCc1ccccc1	3.8	9.3	-8.4	4.7
O=C(N/N=C\c1cn(-c2ccccc2)nc1-c1ccccc1)c1ccc2c(c1)OCO2	-0.9	2.7	52.5*	3.0
Nc1c(C(=O)c2ccc(Cl)cc2)sc2c1c(=O)[nH]c(=O)n2-c1ccccc1	0.4	15.9*	-0.9	0.1
COc1ccc(OCC(O)Cn2c(Nc3cccc(C)c3)nc3c2c(=O)n(C)c(=O)n3C)cc1 (centres undefined)	-4.7	-1.4	64.1*	0.1
COc1ccc(/C=N/Nc2nc(Nc3ccccc3)nc(N3CCCC3)n2)cc1[N+](=O)[O-]	3.5	7.7	1.2	1.5
Cc1ccc(C)c(NC(=O)C(Sc2nc3ccccc3c(=O)n2CC(C)C)c2ccccc2)c1 (centres undefined)	1.7	-0.2	80.0*	2.5
O=C(Cn1cc(C(=O)COc2ccccc2)c2ccccc21)NCc1ccco1	-6.5	16.7*	-3.9	-0.9
COc1ccc(NC(=O)c2cc(C)nc3ccccc23)cc1S(=O)(=O)N1CCOCC1	-6.5	.	-2.7	.
O=C(O)c1nn(CCOc2ccc(Br)cc2)c(=O)c2ccccc12	-12.3	2.2	55.4*	3.7
C#CCOCCOCCOCCNc1nc(N2CCN(C(=O)CCCCCCCCCCNC(=O)[C@@H](CCC(=O)O)n3cc(CCCCCN)nn3)CC2)nc(N2CCN(C(=O)CCCCCCCCCCNC(=O)[C@H](CO)n3cc(CCCCCN)nn3)CC2)n1	-17.0	15.3*	2.0	1.7
Cc1ccccc1NC(=O)COc1coc(CN2CCCc3ccccc32)cc1=O	6.6	-0.1	-0.7	3.5
C=CCn1c(=NC(=O)c2cc(-c3cccs3)nc3ccccc23)sc2cc(S(N)(=O)=O)ccc21	-0.6	16.1*	23.7	1.6
O=S(=O)(c1ccccc1)c1nc(-c2ccc(Cl)cc2)oc1NCCCN1CCOCC1	-5.9	.	1.8	.
CN(CC(=O)OCC(=O)NC1CCCC1)S(=O)(=O)c1ccc(Cl)cc1	-4.3	.	1.6	.
Cc1ccc(S(=O)(=O)N(Cc2ccc(F)cc2)Cc2ccco2)cc1	29.5	3.0	-23.0	3.2
COC(=O)c1ccc(NC(=O)CNC(=O)c2sc3ccccc3c2Cl)cc1	-15.4	15.3*	-2.5	2.2
SMILES	ATG4B inh	PP1 inh	Cardio protect	PP5 inh
Cn1c(=O)[nH]c(=O)c2c1nc(Br)n2CC(O)COc1ccc(Cl)cc1 (centres undefined)	2.6	2.0	92.2*	-3.9
Cc1cc([N+](=O)[O-])ccc1N1C(=O)c2ccc(C(=O)Nc3ccccc3C(=O)O)cc2C1=O	11.4	1.5	6.5	-2.0
COc1ccc(S(=O)(=O)Nc2ccc(F)cc2F)cc1C(=O)N1CCOCC1	10.7	-4.6	6.5	1.1
CC(=O)Nc1ccc(NC(=O)COC(=O)c2ccc([N+](=O)[O-])o2)cc1	-0.1	.	22.6	.
COCCCN1C(=O)C(O)=C(C(=O)c2ccc(C)o2)C1c1cccc(Br)c1 (centres undefined)	-7.5	18.2*	-2.2	2.3
O=C1/C(=C\c2cccc([N+](=O)[O-])c2O)SC(=S)N1Cc1ccccc1	46.8*	1.8	-17.2	-3.7
CCN1C(=O)/C(=C/c2nc3ccccc3c(=O)[nH]2)c2ccccc21	-2.3	-0.5	77.6*	0.8
Cc1ccc(NC(=O)C2COc3ccccc3O2)cc1C (centres undefined)	-5.2	0.3	-0.7	3.3
CCN(CC)Cc1c(C(=O)N/N=C/c2cccnc2)nnn1-c1nonc1N	-0.9	-3.3	4.1	-1.0
Cc1cc(C)nc(N/N=C/c2ccccc2Cl)n1	-3.6	-0.6	-2.7	-0.1
O=C(C1=C(O)C(=O)N(CCN2CCOCC2)C1c1cccc(Br)c1)c1cc2ccccc2o1 (centres undefined)	-13.6	18.5*	-3.5	1.4
Cc1ccc2sc(NNC(=O)c3cc(=O)c4ccccc4o3)nc2c1C	14.3	7.5	56.1*	1.5
CN(C)Cc1ccc(CNC(=O)COc2ccc3ccccc3c2)cc1	-3.8	8.0	-3.0	2.7
C#CCOCCOCCOCCNc1nc(N2CCN(C(=O)CCCCCCCCCCNC(=O)[C@H]([C@@H](C)CC)n3cc(CCCCN=C(N)N)nn3)CC2)nc(N2CCN(C(=O)CCCCCCCCCCNC(=O)[C@H](CCCN=C(N)N)n3cc(C[C@@H](C)CC)nn3)CC2)n1	.	68.2*	.	9.8*
CCc1nnc(NC(=O)CCC(=O)N2CCN(C3c4ccccc4-c4ccccc43)CC2)s1	-11.8	-2.3	61.2*	2.5
O=C1CC(=C2c3ccccc3-c3ccccc32)C(=O)N1CCN1CCN(c2ccccc2)CC1	-12.6	17.2*	8.3	3.7
COc1cc(/C=C(\C#N)c2nc3ccccc3[nH]2)ccc1Oc1ccc([N+](=O)[O-])cn1	13.1	7.4	75.8*	1.8
COc1ccc2[nH]c(=O)c(CN(C3CCCCC3)C(c3nnnn3Cc3ccco3)C(C)C)cc2c1 (centres undefined)	-2.9	20.5*	94.8*	5.6
Cc1cc(-c2nn3c(-c4ccccc4)nnc3s2)c2ccccc2n1	-25.7	2.8	64.3*	1.1
Cc1ccc(NC(=O)c2cc3ccccc3o2)cc1S(=O)(=O)N(C)C	-21.9	.	-20.2	.
CCOC(=O)C1CCN(c2cc3c(cc2NC(=O)c2ccc(F)cc2)n(C)c(=O)n3C)CC1	-1.4	-3.9	80.9*	-2.3
CC(=O)c1ccc(-c2ccc(/C=C(/Sc3n[nH]c(C)n3)C(=O)O)o2)cc1	1.4	16.3*	16.3	1.5
Cc1cc(C(C)(C)C)c(OC(=O)[C@@H]2OC(c3ccccc3)=C[C@H]2c2ccccc2)c(C(C)(C)C)c1	0.1	0.0	-3.3	0.4
COc1ccc(-c2noc(CN(C)S(=O)(=O)c3ccccc3)n2)cc1OC	-10.5	-7.5	55.2*	-8.0
O=C(CCC(=O)N/N=C/c1ccc(Br)s1)NCc1ccccc1	-12.0	-0.7	0.5	1.1
O=C(c1[nH]c(C(F)(F)F)nc1-c1ccccc1)N1CCC(C(O)(c2ccccc2)c2ccccc2)CC1	.	.	2.9	.
CC1CCCCC1NC(=O)CSc1nnc(CC(=O)Nc2ccccc2F)n1C (centres undefined)	-4.2	-0.8	1.9	-2.8
